Reference: PubChem BioAssay (NCI)
Compounds without any hit were thinned out: in the full panel of roughly 79,000, 15% have a hit. Cut-off read from the data, not from the text of the source: active = growth inhibition above about 70%; inactive = the rest.

Assays:
[1] = NCI Yeast Anticancer Drug Screen. Data for the rad50 strain (AID 155);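 note: 0% = growth of vehicle-only cultures of the same strain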; conditions: S. cerevisiae rad50 strain growth inhibition; at 50.0 µM; stronger effect = higher value
Method in brief: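 Growth of the mutant yeast was measured after compound exposure and referenced to vehicle-treated cultures.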

[2] = NCI Yeast Anticancer Drug Screen. Data for the mec2-1 strain (AID 157); conditions: S. cerevisiae mec2-1 strain, at 50.0 µM, stronger effect = higher value
Method in brief: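 Using mec2-1 yeast: add compound, measure growth, express inhibition versus vehicle-treated cultures.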

[3] = NCI Yeast Anticancer Drug Screen. Data for the mlh1 rad18 strain (AID 175); conditions: S. cerevisiae mlh1 rad18 strain growth inhibition; at 50.0 µM; stronger effect = higher value
Method in brief: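 Steps: expose repair-defective yeast to compound; measure growth; express inhibition against vehicle-treated controls.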

Measured: growth inhibition

COc1ccc(/C=C(\C#N)c2ccc(Cl)cc2)cc1OC
inactive: [1] -2.05% | [2] -8% | [3] -1.15%

O=C(Cc1cccc2ccccc12)N/N=C/c1ccc2c(c1)CCC2
inactive: [1] 14.9% | [2] -13.2% | [3] -8.45%

COc1cc(-c2cc(=O)c3c(O)cc(C)cc3o2)cc(OC)c1OC
inactive: [1] -0.85% | [2] -9.8% | [3] -17.8%

COc1cc(/C=C(/C#N)C(N)=O)ccc1O
inactive: [1] -1.7% | [2] -35% | [3] -54.9%

COc1ccc(C2NC(=O)c3ccccc3N2)c(OC)c1OC (stereo not drawn)
inactive: [1] -8.55% | [2] -20.5% | [3] -16.4%

CCC(C)NCCNCCNC(C)CC (stereo not drawn)
inactive: [1] -9% | [2] -11.1% | [3] 0.8%

NC(=O)C(=O)N/N=C/c1ccc2c(c1)CCC2
inactive: [1] -2.45% | [2] -10.9% | [3] 8.3%

c1ccc(-c2nc3ccc4ccccc4c3nc2-c2ccccc2)cc1
inactive: [1] -8.85% | [2] -35.2% | [3] 1.85%

COc1ccc(/C=N\NC(=O)OC(C)(C)C)c(OC)c1OC
inactive: [1] -23.8% | [2] -33.4% | [3] -24.4%

CC(=O)C1=CCC2C3CC(C)=C4CC(O)CCC4(C)C3CCC12C (stereo not drawn)
inactive: [1] 24.9% | [2] -1.15% | [3] -2.95%

c1cc[n+](CCNCC[n+]2ccccc2)cc1
inactive: [1] 8.55% | [2] -7.75% | [3] 36.6%

COc1ccc(C(C#N)N2CCCC2)cc1 (stereo not drawn)
inactive: [1] -21.9% | [2] -37.9% | [3] -9.75%

COc1cc(-c2cc(=O)c3ccc(O)cc3o2)cc(OC)c1OC
inactive: [1] 10.1% | [2] -32.4% | [3] 2.2%

CCOC(=O)NC(C)(C)CN(C(=O)OCC)C(C)(C)CO
inactive: [1] 3.5% | [2] -26.2% | [3] 8.05%

O=C(O)c1cc(N=Nc2ccccc2)ccc1O
inactive: [1] -19.1% | [2] -12.7% | [3] -23.8%

CCCCCCCCOC(=O)C(=O)C(C#N)c1ccccc1 (stereo not drawn)
inactive: [1] 6.95% | [2] 6.3% | [3] 10.2%

O=C(O)CSCc1nc2ccccc2[nH]1
inactive: [1] -10.8% | [2] -15.7% | [3] 41.8%

O=CNC(Cc1ccc(O)cc1)C(=O)O (stereo not drawn)
inactive: [1] 4.1% | [2] -30.4% | [3] -8.4%

Cc1ccc(NC(=S)N(C)C)cc1C
inactive: [1] -2.7% | [2] -26.3% | [3] 1.1%

S=c1[nH]nc(NC2CCCCC2)s1
inactive: [1] -4.4% | [2] -12% | [3] -7.1%

CC12CC3CC(C(Cl)C(=O)O)(C1)CC(C(Cl)C(=O)O)(C3)C2 (stereo not drawn)
inactive: [1] 52.1% | [2] 14.5% | [3] 46.6%

CCN(CC#N)c1ccc(Nc2cc(Cl)ccc2Cl)cc1
inactive: [1] 8.75% | [2] -22.1% | [3] 0.3%

C[Si](C)(CCl)N[Si](C)(C)CCl
inactive: [1] -23.6% | [2] -33.9% | [3] -6.1%

O=S(=O)(O)c1ccc(-c2ccccc2)cc1
inactive: [1] -0.4% | [2] -16.1% | [3] -5.4%

O=C1NC(=O)C(c2ccccc2)(C2CCC2)N1 (stereo not drawn)
inactive: [1] -6.95% | [2] -33.1% | [3] -13.3%

O=[N+]([O-])c1ccc(-n2[nH]nnc2=S)cc1
inactive: [1] -6.7% | [2] -25% | [3] 16.1%

O=C1c2ccccc2C(=O)N1/N=C/c1ccc2c(c1)OCO2
inactive: [1] 22.5% | [2] 10.2% | [3] 18.4%

CCOC(=O)c1sc(N)c(C(=O)OCC)c1C
inactive: [1] -38.2% | [2] -46.8% | [3] -20.1%

O=C(O)c1ccccc1Oc1ccccc1C(=O)O
inactive: [1] -8.75% | [2] -22.9% | [3] -22.6%

CCCCCCCCCCCCOc1ccccc1
inactive: [1] 6.15% | [2] -14.3% | [3] 7.6%

CC(C)C(C(=O)c1ccccc1)c1ccccc1 (stereo not drawn)
inactive: [1] -0.3% | [2] -10.1% | [3] -3.55%
